This is part of a sample that, as a whole, favours compounds with a hit. Of some 79,000 tested, about 15% had one in any assay. Activity calls are given as the source filed them. Rule as the data show it: active = growth inhibition above about 70%; inactive = the rest.
Assays:
[1] = NCI Yeast Anticancer Drug Screen. Data for the rad50 strain (AID 155);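 also: 0% = growth of vehicle-only cultures of the same strain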; conditions: S. cerevisiae rad50 strain growth inhibition, hits give high values
Method in brief: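 DNA repair mutant yeast, compound exposure, growth read-out; inhibition is taken relative to vehicle.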

[2] = NCI Yeast Anticancer Drug Screen. Data for the mec2-1 strain (AID 157); conditions: S. cerevisiae mec2-1 strain, hits give high values
Method in brief: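 Cells of the genetically defined mec2-1 yeast strain are incubated with test compound. Inhibition of growth is calculated against vehicle-treated controls.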

[3] = NCI Yeast Anticancer Drug Screen. Data for the sgs1 mgt1 strain (AID 161);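 also: 0% = growth of cultures given vehicle only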; conditions: S. cerevisiae sgs1 mgt1 strain, hits give high values
Method in brief: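 Mutant yeast exposed to compound; growth scored against vehicle-only wells.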

[4] = NCI Yeast Anticancer Drug Screen. Data for the cln2 rad14 strain (AID 165);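 also: 0% = growth equal to vehicle treated cultures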; conditions: S. cerevisiae cln2 rad14 strain, hits give high values
Method in brief: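 The screen exposed genetically defined yeast (cln2 rad14) to test compounds and scored growth inhibition relative to vehicle-treated controls.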

[5] = NCI Yeast Anticancer Drug Screen. Data for the bub3 strain (AID 167); conditions: S. cerevisiae bub3 mutant strain, hits give high values
Method in brief: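 In this screen, a yeast mutant lacking normal mitotic checkpoint function is challenged with compound. Relative growth versus vehicle gives the inhibition value.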

[6] = NCI Yeast Anticancer Drug Screen. Data for the mlh1 rad18 strain (AID 175); conditions: S. cerevisiae mlh1 rad18 strain growth inhibition, hits give high values
Method in brief: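 Compound-treated yeast growth, normalised to vehicle controls. Strain bears defined DNA repair mutations.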

[7] = at 5.0 µM (retest, dose inferred, filed as 0.5)
[8] = at 50.0 µM (retest, dose inferred, filed as 5.0)

Measured: growth inhibition

COC(=O)CCc1c(Cc2ccc[nH]2)[nH]c(C(=O)OCc2ccccc2)c1C
active: [1]; [8] 91% | [2]; [8] 92% | [2]; at 50.0 µM 71% | [3]; [8] 94% | [4]; [8] 95% | [4]; at 50.0 µM 77.5% | [5]; [8] 92% | [5]; at 50.0 µM 76.3% | [6]; [8] 94% | [6]; at 50.0 µM 74.8%
inactive: [1]; [7] -20% | [1]; at 50.0 µM 55% | [2]; [7] -12% | [3]; [7] -12% | [3]; at 50.0 µM 69% | [4]; [7] -32% | [5]; [7] -35% | [6]; [7] -5%

O=[N+]([O-])c1ccc(S)c(Cl)c1
inactive: [1]; [7] 16% | [2]; [7] 20% | [3]; [7] 28% | [4]; [7] 0% | [4]; [8] 55% | [4]; at 50.0 µM 52.6% | [5]; [7] 14% | [6]; [7] 45%
active: [1]; [8] 95% | [1]; at 50.0 µM 95.5% | [2]; [8] 95% | [2]; at 50.0 µM 87.7% | [3]; [8] 95% | [3]; at 50.0 µM 90.3% | [5]; [8] 95% | [5]; at 50.0 µM 87.2% | [6]; [8] 95% | [6]; at 50.0 µM 93.5%

O=C1C(=C2C(=O)c3ccccc3[N+]2=O)N([O-])c2ccccc21
inactive: [1]; [7] -2% | [1]; [8] 36% | [1]; at 50.0 µM 69% | [2]; [7] -6% | [2]; [8] 59% | [2]; at 50.0 µM 56% | [3]; [7] -3% | [3]; [8] 52% | [4]; [7] -10% | [4]; [8] 15% | [4]; at 50.0 µM 68% | [5]; [7] -6% | [5]; [8] 31% | [5]; at 50.0 µM 57.8% | [6]; [7] -5% | [6]; [8] 56%
active: [3]; at 50.0 µM 84.3% | [6]; at 50.0 µM 85.5%

CCCCCOC(=O)CSC#N
active: [1]; [7] 93% | [1]; [8] 99% | [1]; at 50.0 µM 98.7% | [2]; [7] 97% | [2]; [8] 99% | [2]; at 50.0 µM 99% | [3]; [7] 96% | [3]; [8] 98% | [3]; at 50.0 µM 98.8% | [4]; [7] 79% | [4]; [8] 99% | [4]; at 50.0 µM 98.5% | [5]; [7] 96% | [5]; [8] 99% | [5]; at 50.0 µM 98.7% | [6]; [7] 91% | [6]; [8] 99% | [6]; at 50.0 µM 98.8%

S=C(N/N=C(/c1ccccc1)c1ccccn1)N1CCCCC1
active: [1]; [8] 98% | [1]; at 50.0 µM 80.2% | [2]; [8] 98% | [2]; at 50.0 µM 86.3% | [3]; [8] 98% | [3]; at 50.0 µM 88.2% | [4]; [8] 97% | [4]; at 50.0 µM 89% | [5]; [8] 97% | [5]; at 50.0 µM 90.2% | [6]; [7] 83% | [6]; [8] 98% | [6]; at 50.0 µM 90.8%
inactive: [1]; [7] 58% | [2]; [7] 27% | [3]; [7] 66% | [4]; [7] 30% | [5]; [7] 54%

COc1cc(C(c2cc3c(cc2OC(C)=O)OCO3)C(C(C)=O)C(C)=O)cc(OC)c1OC(C)=O (configuration not stated)
inactive: [1]; [7] 7% | [1]; [8] 18% | [1]; at 50.0 µM 3.7% | [2]; [7] -4% | [2]; [8] 18% | [2]; at 50.0 µM 5% | [3]; [7] -5% | [3]; [8] 0% | [3]; at 50.0 µM -18.9% | [4]; [7] -1% | [4]; [8] 1% | [4]; at 50.0 µM -16.4% | [5]; [7] 8% | [5]; [8] 13% | [5]; at 50.0 µM 8.75% | [6]; [7] 3% | [6]; [8] 11% | [6]; at 50.0 µM -4.2%

CC(C)C(Sc1nc(-c2ccccc2)c(-c2ccccc2)[nH]1)C(=O)NN (configuration not stated)
active: [1]; [8] 91% | [1]; at 50.0 µM 90.2% | [2]; [8] 96% | [3]; [8] 94% | [3]; at 50.0 µM 91.5% | [4]; [8] 98% | [4]; at 50.0 µM 90% | [5]; [8] 98% | [5]; at 50.0 µM 89% | [6]; [8] 96% | [6]; at 50.0 µM 89.4%
inactive: [1]; [7] -7% | [2]; [7] -36% | [2]; at 50.0 µM 33.4% | [3]; [7] -3% | [4]; [7] 17% | [5]; [7] 29% | [6]; [7] -11%

OCc1cc2c([nH]c3ccccc32)c(C(O)CO)n1 (configuration not stated)
active: [1]; at 50.0 µM 92.9% | [2]; at 50.0 µM 94.5% | [3]; at 50.0 µM 94.5% | [4]; at 50.0 µM 92.7% | [5]; at 50.0 µM 93.3%
inactive: [1]; [7] -2% | [1]; [8] -6% | [2]; [7] 0% | [2]; [8] -3% | [3]; [7] -2% | [3]; [8] -3% | [4]; [7] 0% | [4]; [8] -1% | [5]; [7] 2% | [5]; [8] -2% | [6]; [7] 1% | [6]; [8] -4% | [6]; at 50.0 µM -68.3%

CN=C(N)N/N=C(\C)c1ccc2c(c1)Cc1cc(Cl)ccc1-2
active: [1]; at 50.0 µM 98.8% | [2]; at 50.0 µM 97% | [3]; [8] 97% | [3]; at 50.0 µM 98.7% | [4]; at 50.0 µM 93.1% | [5]; [8] 90% | [5]; at 50.0 µM 98.7% | [6]; [8] 97% | [6]; at 50.0 µM 98.5%
inactive: [1]; [7] 34% | [1]; [8] 37% | [2]; [7] 16% | [2]; [8] 38% | [3]; [7] 13% | [4]; [7] 8% | [4]; [8] 56% | [5]; [7] 7% | [6]; [7] 9%
